Publication PMC10726135, “HNF4α isoforms regulate the circadian balance between carbohydrate and lipid metabolism in the liver”
The full ranking holds about 18,000 sequences; the median of “log2 normalized intensity” is about 0.39, and the highest 2% start at about 6.6. Shown is part of a subset that was picked to be rich in the highest values.

target: T1, HNF4alpha2 (COS-7 nuclear extract) (Homo sapiens, UniProt P41235 1-474); test: protein-binding microarray; COS-7 nuclear extract on double-stranded Agilent 4x180k PBM; binding buffer, salt, pH and temperature not given in the material; high values mean tight binding; details: chain copies: 2; label: 3' end of strand 1 on the slide; dsDNA, one strand shown
T1 sequence: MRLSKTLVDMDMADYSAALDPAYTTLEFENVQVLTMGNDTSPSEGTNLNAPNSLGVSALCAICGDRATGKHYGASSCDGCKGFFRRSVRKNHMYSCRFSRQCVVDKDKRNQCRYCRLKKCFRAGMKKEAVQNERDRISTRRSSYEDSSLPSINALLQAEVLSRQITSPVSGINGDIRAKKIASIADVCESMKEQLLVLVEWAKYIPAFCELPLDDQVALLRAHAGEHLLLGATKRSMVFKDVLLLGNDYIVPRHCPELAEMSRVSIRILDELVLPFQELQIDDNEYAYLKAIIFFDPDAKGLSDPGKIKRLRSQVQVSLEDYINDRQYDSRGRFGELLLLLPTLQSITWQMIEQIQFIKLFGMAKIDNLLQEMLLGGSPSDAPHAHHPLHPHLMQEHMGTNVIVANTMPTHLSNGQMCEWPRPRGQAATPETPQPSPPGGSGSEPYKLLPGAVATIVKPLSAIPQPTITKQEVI
How it was run: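 Nuclear extracts came from COS-7 cells transiently transfected by CaPO4 with a human HNF4α isoform expression vector. They were applied to a custom Agilent SurePrint G3 4x180k array of ~60-nt oligonucleotides, made double-stranded, with ~44,000 test sequences spotted in quadruplicate. Bound HNF4α was imaged at 2-µm resolution on an Agilent G2565CA scanner. Binding signal was taken as background-corrected, normalized gProcessedSignal from Agilent software.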

Row | Sequence | binding signal [log2 normalized intensity]
1 | ACCTCCTGGGCCCAAGTGCTCCTCCCCATCGCCTAGGGAGATTAGAGTATCGGTCGA | 3.37
2 | TAGCCTTATCTCAGATGAGACTTTGGACTTGCCTAGGGAGATTAGAGTATCGGTCGA | 7.96
3 | AAGATTTATCAGGTCTTTCTTTCAGAACAGGCCTAGGGAGATTAGAGTATCGGTCGA | 0.622
4 | GCAGATGGGCAGCACTGTGATTTGTTCAGGGCCTAGGGAGATTAGAGTATCGGTCGA | 0.439
5 | ACTGACCTTTGAGAGTCAACACTGAAATAGGCCTAGGGAGATTAGAGTATCGGTCGA | 1.42
6 | AGTTGGAAAATATTTCTCTGAACTTTGACCGCCTAGGGAGATTAGAGTATCGGTCGA | 8.41
7 | ATAGTTGACCCTTGAACAATGTGGGGGTCGGCCTAGGGAGATTAGAGTATCGGTCGA | 3.7
8 | GGTATGTTTGTGATATTGTGAAATATATATGCCTAGGGAGATTAGAGTATCGGTCGA | 2.03
9 | ACAGCACTGACCTTTGAGAGTCAACACTGAGCCTAGGGAGATTAGAGTATCGGTCGA | 2.58
10 | GGGGTCTGGTTTCTAGGTAGATAAGGGAGTGCCTAGGGAGATTAGAGTATCGGTCGA | 1.29
11 | CACAAGCTGGGTCAACATCAGCCCTCCTAGGCCTAGGGAGATTAGAGTATCGGTCGA | 1.49
12 | GACCTTTGACCTTTATACCTGTACGTTACTGCCTAGGGAGATTAGAGTATCGGTCGA | 7.39
13 | ACCTTTGACCTGGTACTATGACCTTTCACCGCCTAGGGAGATTAGAGTATCGGTCGA | 7.01
14 | ATTCCAAAAAGCTTTTGTCATGACCTTCGCGCCTAGGGAGATTAGAGTATCGGTCGA | 4.71
15 | TTCACCTTTCGCCCTTTGTCCTATGACTCTGCCTAGGGAGATTAGAGTATCGGTCGA | 4.63
16 | GCTAAGAGACAGCTCCACAGCTGGACTTTGGCCTAGGGAGATTAGAGTATCGGTCGA | 5.15
17 | GAGCACTCATTCCTATTCGGTGCTGACCTTGCCTAGGGAGATTAGAGTATCGGTCGA | 3.47
18 | CCATTCTTGAGGACAGGCCAAATCCAGTAAGCCTAGGGAGATTAGAGTATCGGTCGA | -0.994
19 | AAGGTCAGCAAGCCTGGAGTTCTGATGTTCGCCTAGGGAGATTAGAGTATCGGTCGA | 0.534
20 | GGTTGCCCTAGTGACTCTAGGAACCTTTCTGCCTAGGGAGATTAGAGTATCGGTCGA | -0.0376
21 | GATGAGTGACCTTTGACCTCAGAGAGCCGGGCCTAGGGAGATTAGAGTATCGGTCGA | 9.56
22 | GCCCTCCCCCAGAGAGAACAGTCCTACAAAGCCTAGGGAGATTAGAGTATCGGTCGA | 2.08
23 | TGCCCTGGACATATTTGTCTTCCTATCTCCGCCTAGGGAGATTAGAGTATCGGTCGA | 0.887
24 | ACTCAGGATACCTAAGCCCCATGCTGATAAGCCTAGGGAGATTAGAGTATCGGTCGA | 1.32
25 | GGTATGTTAGATTAGTGTGCAGCTTTGTGTGCCTAGGGAGATTAGAGTATCGGTCGA | 2.1
26 | CTTGTCCTTGACCCTTCCTCCCATTTGCTGGCCTAGGGAGATTAGAGTATCGGTCGA | 2.29
27 | TCTGCAAGGCAACTGACCTTTGGATCTGGGGCCTAGGGAGATTAGAGTATCGGTCGA | 7.21

Row | Sequence | binding signal [log2 normalized intensity]
28 | GTCTGACCAACCTGTCCAAAGGTCATCTGTGCCTAGGGAGATTAGAGTATCGGTCGA | 7.04
29 | TCACCAGGATGGGCCATGACCTTTACCCCCGCCTAGGGAGATTAGAGTATCGGTCGA | 9.28
30 | CTAGGCAATCCCATGACCTTTGTACTAATGGCCTAGGGAGATTAGAGTATCGGTCGA | 7.57
31 | GTATCTAATCTCAGATATGCTAATTAACCCGCCTAGGGAGATTAGAGTATCGGTCGA | 1.79
32 | TTACTGGACTTGATCCATTCTACCCCTGTGGCCTAGGGAGATTAGAGTATCGGTCGA | 2.73
33 | CCTTACCTCCATTAACTAACCTTTGAACCAGCCTAGGGAGATTAGAGTATCGGTCGA | 6.78
34 | AGGAGATGTGGTGGACTTTAACGACCTTTGGCCTAGGGAGATTAGAGTATCGGTCGA | 4.66
35 | TAAGCTACTGAAAATGACCTTTGTTCCCTGGCCTAGGGAGATTAGAGTATCGGTCGA | 8.2
36 | ATGGTGGAGGGTCTTGCTTTGATGTTGATGGCCTAGGGAGATTAGAGTATCGGTCGA | 1.58
37 | CAGTCACAGCAGTGGACTTTGACCTTGGCAGCCTAGGGAGATTAGAGTATCGGTCGA | 10.2
38 | AGGCTGAAGGGAAGCTCTGGGAGTGCCCTTGCCTAGGGAGATTAGAGTATCGGTCGA | 1.93
39 | GCCAACAACTAGGGCAAAGGTTAGCTTGGAGCCTAGGGAGATTAGAGTATCGGTCGA | 4.27
40 | ACCATCCACGGATGCATGATTGCTCTCTACGCCTAGGGAGATTAGAGTATCGGTCGA | -0.932
41 | CTTTAACGACCTTTGGACTTGAATTATCCTGCCTAGGGAGATTAGAGTATCGGTCGA | 7.84
42 | ATGGACTTTGAAGGAGATTCCTGTGTCAGCGCCTAGGGAGATTAGAGTATCGGTCGA | 0.984
43 | CCTCCTGCCCTATGTCCTCCAGCTCTTGGGGCCTAGGGAGATTAGAGTATCGGTCGA | 1.53
44 | AAAGGTCATCGCACCGGCAGGGGAGAACTTGCCTAGGGAGATTAGAGTATCGGTCGA | 0.284
45 | TTGAAGCTCCAAGATAGGAATGTACATAATGCCTAGGGAGATTAGAGTATCGGTCGA | 1.11
46 | GTGAGGGAGGAGACTTTGACCTCTGCTAGGGCCTAGGGAGATTAGAGTATCGGTCGA | 5.43
47 | GAATTTGGACTTTGCACTAAAAGCCATGAGGCCTAGGGAGATTAGAGTATCGGTCGA | 5.86
48 | AAGAGCCAAAATGTGTTAGGCAAGCAAACTGCCTAGGGAGATTAGAGTATCGGTCGA | -0.953
49 | GCAAACCTACCTGAACTTTGCCCCAGAGGAGCCTAGGGAGATTAGAGTATCGGTCGA | 5.9
50 | CTTTGACCCTGTTTTGTAAACTCCCTTTGAGCCTAGGGAGATTAGAGTATCGGTCGA | 1.78
51 | TGGGTATGTCTGTAGGTAAGCACAAAGTACGCCTAGGGAGATTAGAGTATCGGTCGA | 1.92
52 | GAGGAGTGGCCATGATGCCATCTGGTGAAGGCCTAGGGAGATTAGAGTATCGGTCGA | -0.987
53 | CCCCCACACCATTAGAGAACATGTACTTTGGCCTAGGGAGATTAGAGTATCGGTCGA | 3.32
54 | GATGACATCATCTGTTTGTACGCGTCGAACGCCTAGGGAGATTAGAGTATCGGTCGA | -0.199
